The list is not random: actives were taken first. Their share in the collection is about 12%.
Shiga toxin inh – A qHTS for Small Molecule Inhibitors of Shiga Toxin; Vero cells, Shiga toxin protein synthesis inhibition reporter; inhibition, % at 38.7 µM; hit rate 9.2% among 290,000; in the data active = inhibition mostly above about 28%, no sharp cut-off; inactive = mostly below about 43%
FMDV antiviral – High Throughput Screening for Foot and Mouth Disease Virus Antivirals | FMDV antiviral cell-based qHTS | Potency, µM (highest dose often 57.9 µM), most hits filed as inhibitors | hit rate 1.2% among 410,000 | AID 1159524, 2015; calls by dose curve; tested in HEK293T cells; note: read-out not given here; nearly all actives have a fitted effect of over 45% in size
Cycloheximide cs – Cycloheximide Counterscreen for Small Molecule Inhibitors of Shiga Toxin; cell reporter, cycloheximide protein synthesis inhibition counterscreen; hit rate 12% among 300,000; max response, %; AID 2314, 2010; in the data active = max response mostly above about 13%, no sharp cut-off; inactive = mostly below about 14%; note: read at 38.3 µM for the half of the compounds with a filed dose
Sm TGR block – qHTS Assay for the Inhibitors of Schistosoma Mansoni Peroxiredoxins. Schistosoma mansoni thioredoxin glutathione reductase (TGR), Q962Y6. purified TGR, DTNB reduction, TNB absorbance 405 nm. Potency, µM (series often up to 114 µM), most hits filed as inhibitors. hit rate 3% among 360,000. AID 485364, 2010; active = well fitted inhibition curve with a large enough effect; inconclusive = small, poorly fitted or top-dose-only effect; inactive = no such curve, though single readings can be large or run the other way; note: nearly all actives have a fitted effect of over 60% in size
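Kinetic colorimetric format: TGR-catalysed, NADPH-driven DTNB reduction monitored via TNB absorbance. Enzyme dispensed at 20 nM; compound exposure 15 min at room temperature before reaction start.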
A number is an active result; . = inactive; ? = inconclusive; / = no result shown.

SMILES	Shiga toxin inh	FMDV antiviral	Cycloheximide cs	Sm TGR block
COc1ccccc1C(=O)Nc1cccc(SC)c1	66.4	.	32.8	.
C/C(=N\NC(=O)c1cc(-c2ccc(C)s2)[nH]n1)c1ccncc1	.	.	.	.
CC1CCN(C(=O)Nc2ccc3nsnc3c2)CC1	107	/	20	.
COc1ccc(COc2ccc3ccc(=O)oc3c2)cc1	70	.	69	.
CC(=O)OCCCNc1cc(Sc2nc3ccccc3s2)c2nonc2c1[N+](=O)[O-]	.	?	.	0.1µM
Cc1nc(CCNC(=O)c2ccccc2)cs1	.	.	17.5	.
Cc1cc(OCc2cc(C(=O)N3CCC(Oc4cccnc4)CC3)no2)cc(C)c1Cl	.	?	.	.
COC/C=C/C1=CC2=CC(=O)C(C)(OC(=O)c3cnc4ccccc4n3)C(=O)C2=CN1CC(C)C (stereo not given)	/	.	/	/
Cc1ccc(C2=NN(CC(=O)NCCCN(CC(C)C)CC(C)C)C(=O)CC2)cc1	/	.	/	.
Cc1[nH]c2ccccc2c1/C=N/NC(=O)c1cccc(F)c1	62	.	26	.
O=c1c2sc3ccccc3c2n(Cc2ccccc2F)c(=O)n1CCc1ccccc1	/	.	/	.
CNC(=O)C(=O)Nc1nc(C23CC4CC(CC(C4)C2)C3)cs1	.	.	15.7	.
O=C(c1ccc(O)cc1)c1ccc(C(=O)c2ccc(O)cc2)cc1	.	.	.	.
O=C(CCS(=O)(=O)c1ccc(Br)cc1)Nc1cc(F)ccc1F	.	.	.	13µM
Cc1csc(NC(=O)CSc2nnc(-c3ccncc3)o2)n1	.	.	15.8	.
CN(C)S(=O)(=O)c1ccc2c(c1)N(CC(=O)N1CCN(c3ccccc3F)CC1)CCS2	/	.	/	.
O=C(c1cc2ccccc2o1)N1CCCC1	.	.	.	.
O=C(CSc1ccccc1)NCc1ccc2c(c1)CCN2C(=O)c1ccc(Cl)cc1	/	.	/	.
CS(=O)(=O)c1ccc(C(=O)Nc2ccc(-c3nc4ccccc4[nH]3)cc2)cc1	.	?	.	.
CCCc1ccc2oc(C(=O)N3CCC(COC)C3)c(C)c2c1 (stereo not given)	/	.	32.8	.
CCCn1nnc(NC(=O)c2ccc(OCC)c(Cl)c2)n1	.	.	20	.
CC(C(=O)O)c1ccc(C(=O)c2ccccc2)s1 (stereo not given)	/	.	/	.
N#CCC(=O)NNC(=S)Nc1ccccc1C(F)(F)F	.	?	.	.
Cc1cccc(Oc2nc(-c3ccncc3)nc3ccccc23)c1	.	.	.	.
Cc1cc(C)cc(-n2ccn(CC(=O)Nc3ccccc3C(F)(F)F)c(=O)c2=O)c1	/	.	/	.
SMILES	Shiga toxin inh	FMDV antiviral	Cycloheximide cs	Sm TGR block
C#CCOc1ccc2c3c(c(=O)oc2c1)CCCC3	/	.	14	.
CC1CCN(c2ccc(C(=O)Nc3ccc4c(c3)OCO4)cc2[N+](=O)[O-])CC1	.	.	.	.
Cc1cc(C)cc(Nc2ncnc3nc[nH]c23)c1	41	.	.	.
COc1ccc(C(=O)NCc2ccc(N3CCN(C)CC3)cc2)cc1	.	.	.	.
O=C(NCCCNC(=O)c1ccco1)c1ccc(Cl)cc1	85.5	.	31.5	.
COc1ccccc1C(=O)Nc1ccc2c(c1)nc(CCNC(C)=O)n2C	.	.	16.8	.
COc1cccc(C2C(C(=O)Nc3ccc(C)cc3C)=C(C)Nc3c(C(=O)Nc4cccc(C)c4)cnn32)c1OC (stereo not given)	/	.	/	.
Cc1ccc(NC(=O)CNC(=O)c2ccco2)cc1Cl	.	.	22.2	.
Cc1ccccc1NC(=O)NCCCCc1ccccc1	38.6	.	.	.
O=C(NC1=NCCS1)c1cc2ccccc2o1	.	.	17.7	.
Cc1ccc(N=Nc2c(O)ccc3n[nH]nc23)cc1	103	.	42	32µM
C(=N\Nc1nc(-c2cccnc2)nc2ccccc12)/c1ccccc1	49.5	.	23.4	.
COC(=O)c1ccc(NC(=O)c2cc3sccc3n2C)cc1	122	.	40	.
Cc1ccc(NC(=O)CCNC(=O)c2ccco2)cc1	.	.	.	.
O=C(O)c1ccc(NC2=C/C(=N/S(=O)(=O)c3cccs3)c3ccccc3C2=O)cc1	/	10µM	/	/
Cc1ccsc1/C=N\NC(=O)c1ccc2c(c1)OCO2	84.9	.	34.7	.
Cc1ccc(C2C(C#N)=C(N)N(c3cccnc3)C3=C2C(=O)CCC3)s1 (stereo not given)	51.0	.	.	/
O=C(NC1CCCC1)C(c1ccncc1)N(Cc1ccco1)C(=O)c1ccc(-c2ccccc2)[nH]1 (stereo not given)	.	.	.	28µM
CCCOc1ccc(C2c3c(-c4ccccc4O)n[nH]c3C(=O)N2CCCOCC)cc1OCC (stereo not given)	/	.	/	.
CCc1ccccc1Nc1nc2ccccc2n2cnnc12	/	.	/	.
CSc1cccc(NC(=O)Cn2c3ncccc3c(=O)n2-c2ccc(C)cc2)c1	/	.	/	.
COc1ccccc1/C=C\C(=O)OC[C@@H]1CCCN2CCCC[C@H]12	/	.	/	/
CSc1ncc(Cl)c(C(=O)Nc2ccc(C)c(C)c2)n1	.	.	.	.
COc1ccc(C(=O)Nc2ccc(-c3ccc(C)o3)cc2)cc1S(=O)(=O)N1CCOCC1	.	10µM	19	50µM
COc1ccc(CNC(=O)O[C@]23C[C@H]4C(=O)N(c5ccccc5)C(=O)[C@H]4C[C@@]2(O)CN(S(=O)(=O)c2ccc(C)cc2)C3)cc1OC	/	.	/	/
SMILES	Shiga toxin inh	FMDV antiviral	Cycloheximide cs	Sm TGR block
O=C(Nc1ccccc1)C1=C[C@@H](c2ccc(Br)cc2)C[C@@H](OCc2ccc(CO)cc2)O1	85.9	.	45.8	.
Cc1ccc(-c2nc(CSCC(=O)N3CCOCC3)c(C)o2)cc1	73	.	.	.
COc1cccc(CNC(=O)Cn2cc3c(n2)-c2c(oc(C(=O)N4CCOCC4)c2C)CC3)c1	/	?	/	.
O=C(CN1C(=O)NC2(CCCC2)C1=O)Oc1ccc2ccc(=O)oc2c1	/	.	/	56.2µM
Cc1ccccc1C(=O)NNC(=S)NC(=O)c1cccnc1	.	.	.	.
Cc1cccc(-n2nnnc2SCC(=O)c2cc(C)n(Cc3ccco3)c2C)c1	.	.	.	.
O=C(O)CC/C(=N\NC(=O)CNC(=O)c1cccc(Cl)c1)c1ccccc1	.	.	.	.
c1ccc(N2CCN(c3ccccc3)C2c2ccncc2)cc1	.	/	.	.
Cc1ccccc1-c1n[nH]c(=S)n1/N=C/C=C/c1ccco1	.	.	.	14µM
C/C(=N\NC(=O)c1cccc(Cl)c1)C1C(=O)c2ccccc2C1=O	73	.	52	.
Cc1nnc(NC(=O)CSc2nc3[nH]ncc3c(=O)[nH]2)s1	.	.	.	45µM
Cn1c(=O)c2c(nc(SCC(=O)Nc3ccccc3F)n2Cc2ccccc2F)n(C)c1=O	/	.	/	.
Cc1ccc(OCc2cc(C(=O)N3CCCCCCC3)no2)cc1C	38	.	20	.
O=C1C=C(N2CCCCC2)c2ccccc2C1=O	/	22µM	/	/
O=C(c1cnc(N2CCOCC2)c2ccccc12)N1CCN(c2ccccc2F)CC1	/	.	/	.
CC(=O)Oc1cc(-c2coc3cc(OC(C)=O)c(OC(C)=O)c(OC(C)=O)c3c2=O)cc(OC(C)=O)c1OC(C)=O	/	.	/	/
O=C(Nc1ccc(-c2nc3ccccc3[nH]2)cc1)C1CCCO1 (stereo not given)	.	/	.	.
COc1ccc(C(=O)N2CCC3(CCN(Cc4cc(C(F)(F)F)cc(C(F)(F)F)c4)CC3)CC2)cc1	/	.	/	/
CC(C)c1nnc(NC(=O)c2cccs2)s1	70.4	.	57.9	.
